AF4-AF9 inh: inhibitors of human MLL-AF4/AF9 interaction. P42568. AlphaScreen, biotin-AF4 peptide binding to FLAG-AF9. 0.47% of 350,000 active. inhibition, % at 10 µM;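 active means every replicate reaching a set inhibition limit, whatever the replicate mean, cut at about 25% in these data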;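 further: 0% = plate neutral control median and 100% = total signal loss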
SMARCA2 activ: SMARCA2 function activation, primary screen; MG213 cells, MMTV-luciferase reporter, dexamethasone, overnight; activation, % at 9.1 µM; 1% of 370,000 active; in the data active means activation above about 7.8%;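 further: 0% = vehicle wells and 100% = reference activator wells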
Wnt act: activates Wnt/beta-catenin signaling in a reporter cell assay; 1.2% of 300,000 active; activation, % at 9.35 µM; activator, plate reader; in the data active means activation above about 30%, passing the limit was not always enough;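 further: 0% = neutral control wells and 100% = positive control wells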
MITF act: MITF TRPM1 promoter activation in melanoma cells; SK-MEL-5 TRPM1-promoter luciferase, 24 h; % of positive control, neutral wells = 0; activation, % at 12.5 µM; 0.75% of 300,000 active;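 active means mean activation of at least 80% with every replicate also reaching 80%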;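 further: 0% = neutral control wells and 100% = parthenolide positive control wells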
esBAF inh: inhibitors of esBAF chromatin remodeling in mouse ES cells; Bmi1-luciferase knock-in reporter, 24 h; 100% = twice the neutral-well signal; reporter increase, % at 12.5 µM; 2% of 350,000 active; AID 602393; in the data active means activation above about 40%;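 further: 0% = median of the plate's neutral control wells and 100% = double that signal; a rise in the Bmi1 reporter signal indicates esBAF inhibition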
FGF22 binding-1: shifts melting point of recombinant human FGF22 | Q9HCT0 | 1.5% of 340,000 active | recombinant FGF22 thermal shift, SYPRO orange fluorescence; percent of sucrose octasulfate shift, DMSO zero | activity (Tm shift, normalised), % at 9.99 µM;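 active means mean Tm shift, scaled 0 neutral to 100 positive control, at about 1.3% or above, every replicate too, limit read from the data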
Target sequence (Q9HCT0 whole entry, looked up): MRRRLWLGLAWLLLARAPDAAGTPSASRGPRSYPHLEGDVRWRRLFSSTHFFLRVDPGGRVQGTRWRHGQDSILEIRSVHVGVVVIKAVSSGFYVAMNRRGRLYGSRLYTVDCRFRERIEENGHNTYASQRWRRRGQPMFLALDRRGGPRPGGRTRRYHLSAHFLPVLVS
FGF22 binding-2: FGF22 (human) binding in thermal shift; 2% of 1,000 active; AID 720646; shares compounds with FGF22 binding-1; recombinant FGF22 thermal shift, SYPRO orange fluorescence; thermal shift activity, °C (ΔTm) at 38 µM;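 active means fitted rise in melting shift crosses a set limit at or below the top valid dose tested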
TSA no protein: counter-screen for FGF22 binders: compound-only thermal shift, no protein | shares compounds with FGF22 binding-1 | compound-only SYPRO orange thermal shift counter-screen | AC50, µM (doses to about 38 µM) | 2% of 1,000 active | AID 743019;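 active means rising signal whose fitted curve reaches the 0.54 level within the top valid dose, showing a melting point, actives reach about 13 µM in these data; inactive means the rest, including activity in the opposite direction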; further: value is where the raw curve crosses a fixed level and not half-maximal
An asterisk follows results filed as active; i = inactive; · = not tested or not shown; ! = not confirmed by another sample; [ ] = remark or other dose. This is a sample that favours compounds with a hit; in the whole collection about 4.3% have one here.

SMILES	AF4-AF9 inh	SMARCA2 activ	Wnt act	MITF act	esBAF inh	FGF22 binding-1	FGF22 binding-2	TSA no protein
CN1C(=O)c2cc(NC(=O)c3ccccc3Cl)ccc2OC[C@@H]2O[C@@H](CC(=O)NCC(F)(F)F)CC[C@H]21	-15	·	·	·	-6	36*	0.1	i
CC(=O)Nc1ccc(C(=O)N/N=C/c2cc(Br)cc(Br)c2O)cc1	1	-3	-2	-22	1	2.8*	-0.18	i
Cc1cccc(C(=O)NNC(=O)c2ccc(NS(=O)(=O)c3cccs3)cc2)c1C	0	-2	-2	-11	-4	1.9*	-0.09	i
O=C(Nc1cccc(F)c1)N1C[C@@H]2[C@H](c3ccccc31)[C@H](CO)N2C(=O)c1cccnc1	1	·	·	·	6	1.4*	0.2[42 µM]	i
C/C=C/c1cnc2c(c1)C(=O)N([C@H](C)CO)C[C@@H](C)[C@@H](CN(C)C(=O)Nc1ccccc1F)O2	-4	·	·	·	·	0	·	·
CCOC(=O)C1(C)CCCN(C(=O)c2cccc(C#N)c2)C1 (stereo not drawn)	0	-2	3	·	-4	2.0*	-0.038	i
COc1cc(/C=N/NC(=O)c2[nH]nc3c2CCc2ccccc2-3)ccc1O	3	-3	-1	-10	20	1.7*	0.68	i
COCC(=O)N1[C@H](CO)[C@H](c2ccccc2)C12CN(C(=O)c1ccccc1)C2	0	·	·	·	·	1.3*	-0.03[42 µM]	i
Cc1cc(C2=NNC(=NCc3ccccc3)SC2)c(C)n1-c1c(C)n(C)n(-c2ccccc2)c1=O	-1	-4	·	1	·	0	·	·
Cc1noc(C)c1NC(=O)N(C)C[C@@H]1Oc2c(NC(=O)c3nc4ccccc4s3)cccc2C(=O)N([C@@H](C)CO)C[C@@H]1C	0	·	·	·	-1	0	·	·
COc1ccccc1NCCC(=O)O	2	-3	1	-2	·	0	·	·
COCCn1c(-c2ccco2)nc2nc3ccccc3nc21	·	0	·	8	6	·	·	·
CCOc1cc(C(=O)OC(C)C(=O)Nc2ccccc2OC)ccc1OCC(=O)N1CCOCC1 (stereo not drawn)	-1	-3	-4	-8	-2	0	·	·
C[C@@H]1CN([C@H](C)CO)C(=O)c2cc(NC(=O)C3CCCCC3)ccc2O[C@@H](C)CCCCO[C@@H]1CN(C)C(=O)Nc1cccc2ccccc12	0	·	·	·	11	1	·	·
COc1ccc(CNC(=O)NCCc2c[nH]c3ccccc23)cc1	3	5	-2	-4	-1	0	·	·
O=C(N[C@@H]1C=C[C@H](CC(=O)N2CCc3ccccc3C2)O[C@@H]1CO)C1CC1	-6	·	·	·	·	·	·	·
COc1cc(C)ccc1NC(=O)Cc1csc(NC(=O)Nc2ccccc2OC)n1	0	-1	1	-27	3	1.6*	0.096	i
Cc1c(/C=N\NC(=O)c2cccc(F)c2)cnn1C	3	0	2	9	·	2.0*	0.17	i
CC1CCN(C(=O)COC(=O)c2ccc3c(c2)OCCO3)CC1	-4	1	-2	63	29	0	·	·
CO[C@H]1CC[C@@H]2CCOc3ccc(C#N)cc3C(=O)N(C)C[C@H](c3ccccc3)CC(=O)N(C)C[C@@H]1O2	·	·	·	·	-4	·	·	·
Cc1ccc(S(=O)(=O)Nc2ccc3c(c2)C(=O)N([C@@H](C)CO)C[C@@H](C)[C@@H](CN(C)C)O3)cc1	-5	·	·	·	-4	1.9*	-0.025	i
COC(=O)C[C@@H]1CC[C@@H]2[C@@H](COc3ccc(NC(=O)c4ccc(F)c(F)c4)cc3C(=O)N2C)O1	-2	·	·	·	-3	2.3*	0.072	i
Cc1ccc(C(NC(=O)N2CCOCC2)C(Cl)Cl)cc1F (stereo not drawn)	·	-5	5	-4	·	·	·	·
O=C(O)c1cccnc1Oc1ccccc1	·	-1	·	13	·	·	·	·
Cc1noc(C(=O)Nc2cccc(O)c2)c1Cl	-10	-1	15	27	43	0	·	·
SMILES	AF4-AF9 inh	SMARCA2 activ	Wnt act	MITF act	esBAF inh	FGF22 binding-1	FGF22 binding-2	TSA no protein
CC(C)(C)c1cc(C(=O)NNC(=O)Nc2ccccc2)n(Cc2ccccc2)n1	0	-3	-4	-5	-3	0	·	·
O=S(=O)(c1ccc(F)cc1)N1[C@@H]2CNC[C@H]1C2c1ccc(-c2ccccc2)cc1 (stereo partly drawn)	-9	·	·	·	·	·	·	·
COc1nsnc1NS(=O)(=O)c1ccc(NC(=S)NC(=O)c2cccnc2)cc1	-3	-4	·	12	·	1.6*	-0.021	i
c1ccc2c(N3CCCCC3)nc(N3CCCCC3)nc2c1	·	-1	·	-10	·	·	·	·
O=C(Nc1ccc(N2CCN(C(=O)c3cccs3)CC2)cc1)c1ccccc1F	1	-2	-3	4	-1	0	·	·
C[C@@H]1CN([C@@H](C)CO)C(=O)CCCn2nncc2CO[C@@H]1CN(C)Cc1ccc(-c2ccccc2)cc1	8	·	·	·	-3	0	·	·
COCCNC(=O)CCc1nnc2ccc(N3CCC(C)CC3)nn12	-1	0	0	2	-4	1.6*	0.037	i
CS(=O)(=O)N1CC(=O)N2[C@H](CO)[C@@H](c3ccc(C#CCc4ccccc4)cc3)[C@H]2C1	5	·	·	·	·	1.3*	0.098	i
O=C(NCC(=O)N(CC1CCCO1)C(C(=O)NC1CCCCC1)c1cccnc1)c1cccs1 (stereo not drawn)	-3	-1	-1	-6	·	18*	0.14	i
O=C(Nc1ccccc1)N1C[C@H]2[C@@H](c3ccccc31)[C@@H](CO)N2C(=O)c1ccncc1	-12	·	·	·	25	1.4*	-0.096[42 µM]	i
COc1cc(NC(=O)c2cnc(N)o2)cc(C(=O)Nc2cccc(C(F)(F)F)c2)c1	6	-6	-1	-30	22	2.2*!	0.14	i
COc1ccc2c(/C=N/NS(=O)(=O)c3ccc(C)cc3)c[nH]c2c1	-2	-4	0	-4	0	2.7*	-0.21	i
CC(/C=N/NC(=O)Cn1cnc2ccccc21)=C\c1ccccc1	0	-4	-2	-4	-8	0	·	·
COc1cc(NC(=O)c2cnc(N)s2)cc(C(=O)Nc2cccc(C(F)(F)F)c2)c1	1	2	-1	·	13	1.7*!	0.064	i

Screening data deposited in PubChem BioAssay by several laboratories.
